PubChem BioAssay AID956 (National Center for Advancing Translational Sciences (NCATS), 2007)
Some of the results follow. A call without a number means that no potency is given here. Records with an inconclusive call do not appear. Activity calls are given as the source filed them. Calls follow the shape of the full dose curve.

Target: Amyloid-beta precursor protein (Homo sapiens) (UniProt P05067)
Experiment: Beta amyloid ThS binding assay
Settings: Abeta1-42 fibrillization, thioflavin S fluorescence, overnight 37 C
Description: NIH Molecular Libraries Screening Centers Network [MLSCN] NIH Chemical Genomics Center [NCGC] MLSCN Grant: 1 X01 MH079825-01 Assay Provider: Jeffrey A. Kuret, Ohio State University NCGC Assay Overview: Alzheimer disease is characterized by the accumulation of proteinacious aggregates comprised of tau and beta-amyloid. The protein components of each lesion can be induced to form filaments under experimentally tractable times when incubated in vitro with anionic inducers such as alkyl sulfate detergents or fatty acids. […] Here we describe the in vitro fibrillization of beta-amyloid 1-42 (Abeta1-42). Abeta1-42 proteins were induced to form filaments by incubation overnight at 37 C in the presence of arachidonic acid. […] Small molecules capable of ThS displacement or antagonizing fibrillization result in a decrease in ThS fluorescence, allowing determination of binding affinities for molecules screened.
NCGC Assay Protocol Summary Human Beta amyloid peptide 1-42 (American Peptide Co., Sunnyvale, CA) was resuspended in hexafluoroisopropanol (by vortexing in a glass vial) to a final concentration of 1 mM. […] Fluorescence (ex = 440 nm; em = 485 nm) was measured after brief shaking (10 s) in a FlexStation plate reader (Molecular Devices, Sunnyvale, CA) operated at sensitivity 10, automatic PMT. […]

Amyloid-beta precursor protein (Homo sapiens), sequence (P05067 whole entry, looked up): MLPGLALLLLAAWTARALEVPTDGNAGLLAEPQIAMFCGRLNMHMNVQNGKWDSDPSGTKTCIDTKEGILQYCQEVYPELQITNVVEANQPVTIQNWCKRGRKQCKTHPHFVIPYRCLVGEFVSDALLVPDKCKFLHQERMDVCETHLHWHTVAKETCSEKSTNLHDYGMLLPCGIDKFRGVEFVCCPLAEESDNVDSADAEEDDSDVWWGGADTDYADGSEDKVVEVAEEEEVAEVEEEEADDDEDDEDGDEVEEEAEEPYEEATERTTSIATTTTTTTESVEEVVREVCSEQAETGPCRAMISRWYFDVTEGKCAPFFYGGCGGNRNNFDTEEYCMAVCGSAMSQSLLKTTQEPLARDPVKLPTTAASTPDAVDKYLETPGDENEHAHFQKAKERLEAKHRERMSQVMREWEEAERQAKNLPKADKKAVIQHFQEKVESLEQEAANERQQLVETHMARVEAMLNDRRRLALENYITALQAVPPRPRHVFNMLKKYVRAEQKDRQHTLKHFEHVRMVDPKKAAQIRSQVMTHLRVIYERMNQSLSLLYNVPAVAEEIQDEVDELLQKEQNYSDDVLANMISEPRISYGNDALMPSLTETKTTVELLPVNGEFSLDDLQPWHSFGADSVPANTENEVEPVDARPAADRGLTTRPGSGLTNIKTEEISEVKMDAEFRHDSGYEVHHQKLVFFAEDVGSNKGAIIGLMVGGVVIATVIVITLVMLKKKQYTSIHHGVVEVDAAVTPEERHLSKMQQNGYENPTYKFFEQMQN

| Structure (SMILES) | outcome | Potency |
| --- | --- | --- |
| O=C(CCCCn1c(=O)[nH]c2ccccc2c1=O)NCc1ccc2c(c1)OCO2 | inactive |  |
| Oc1ccc(O)c2c(O)cccc12 |  | 4.52 µM (active) |
